# From PubChem BioAssay
# A selection: hits, their analogues and other compounds. The true share with any hit is near 9.6%.
# DAT uptake mod: changed human dopamine transporter uptake under cocaine IC80; B-score at 10 µM; 1.3% of 110,000 active; LLC-PK1 hDAT cells, [14C]-dopamine uptake with cocaine IC80; actives deviate in either direction; AID 449768;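 active means Z score or B-score, a plate-position-corrected score, falls beyond the plate's 99.7% confidence bounds, in either direction; inactive means both scores lie inside the 99.7% bounds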;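 further: scored against the spread of the other compound wells on the same plate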
# PLAP activator: activators of human placental alkaline phosphatase; P05187; purified PLAP enzyme, luminescent substrate read-out; stronger effect = higher value; activation fold at 20 µM; 1.2% of 96,000 active; in the data active means activation fold above about 2
# Cav32 inh: human Cav3.2 channel inhibition, primary screen. Cav3.2-expressing cells, Fluo-4 calcium fluorescence FDSS; stronger effect = lower value. B-score at 10 µM. 4% of 100,000 active. AID 449739;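 active means single-dose well whose peak fluorescence ratio is a statistical outlier from its plate by either plate-standardised score or position-corrected B-score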
# PostGolgi yeast: growth inhibition of a yeast mutant, post-Golgi transport screen; 0.9% of 98,000 active; inhibition, % at 10 µM; post-Golgi transport phenotypic cell assay;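 further: yeast cells grown in 1536-well plates; yeast grown about 18 h at 30C before absorbance read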
# PostGolgi ctrl: yeast control strain growth, post-Golgi counter-screen | 5% of 98,000 active | efflux-deficient yeast background strain, growth absorbance A615, 16 h | AID 738 | inhibition, % at 10 µM
# * hit, by the source's call; / = no result shown. Unless noted, no stated cut-off is given here; in the data, active means inhibition above about 30%; inactive means the rest.
SMILES,DAT uptake mod,PLAP activator,Cav32 inh,PostGolgi yeast,PostGolgi ctrl
CC(NC(=O)c1cccc(Cn2cc([N+](=O)[O-])cn2)c1)c1ccc(C(C)(C)C)cc1 (stereo not given),-0.14,1.5,-4.3*,12,11
O=C(NCc1ccccc1)N1CCC(n2cnc3cc(F)ccc32)CC1,-0.18,1.1,0.65,-6,4
O=C(NCc1ccc2c(c1)OCO2)c1ccc(CN2CCc3ccccc3C2)cc1,0.078,1,-5.3*,7,-2
CCOC(=O)N1CCN(c2c(NCc3ccccn3)c(=O)c2=O)CC1,0.47,0.9,0.54,-2,31*
c1cc(-c2nnc3sc(C4CCCCC4)nn23)ccn1,-0.86,0.8,0.36,8,2
COc1ccccc1N1CCN(S(=O)(=O)CC23CCC(CC2=O)C3(C)C)CC1 (stereo not given),-1.1,1.6,0.47,-28,17
COc1cccc(-c2nn(C)c3sc(C(=O)Nc4ccc5c(c4)OCCO5)cc23)c1,-0.51,1.1,-1.9,-2,37*
Cc1nc2c(C(=O)NCc3ccco3)cnn2c(C)c1Cc1ccc(F)cc1Cl,-0.95,1.1,0.22,3,18
Cc1cc(Nc2nc3ccccc3nc2Cl)n(-c2ccc([N+](=O)[O-])cc2)n1,0.74,0.8,/,1,32*
COC(=O)Cc1[nH]nc2c1C(C1C=CCCC1)C(C#N)=C(N)O2 (stereo not given),0.14,2*,0.99,-6,0
C=CCSc1nnc(-c2cc3c(s2)-c2ccccc2CC3)o1,-1.3,1.3,-0.38,5,9
Cn1c(SCCCC(=O)c2ccc(F)cc2)nnc1-c1ccncc1,0.087,1.1,0.69,11,8
Cc1ccc(S(=O)(=O)NC2=C(N3CCN(Cc4ccccc4)CC3)C(=O)c3ccccc3C2=O)cc1,/,1.5,/,0,46*
O=C(COC(=O)c1cc(-c2ccc(Cl)s2)nc2ccccc12)NCc1ccco1,0.27,1.4,0.52,-9,33*
CCCN(CCC)CCNC(=O)C1c2ccccc2C(=O)N(CCOC)C1c1ccc(F)cc1 (stereo not given),-0.31,1.9,1.3,7,-7
CCc1ccc(OCC(=O)N(C)CCC#N)c(Br)c1,0.63,0.9,1.4,-14,39*
COc1cccc(C(=O)N2CCN(C3CCC(c4ccccc4)CC3)CC2)c1OC (stereo not given),0.052,1.5,/,94*,54*
Cc1cc(=O)oc2cc(OCCSCCN3CCOCC3)ccc12,-0.12,1.3,-0.19,6,32*
Cc1cc(C(C#N)c2cccc(Cl)c2)n2ncnc2n1 (stereo not given),/,1.1,/,24,-3
CCOC(=O)c1c(CN2CCN(C)CC2)oc2ccc(OC)cc12,0.46,1,0.82,-1,-15
COC(=O)c1cc(C)sc1NC(=O)c1cccnc1,-0.57,1,-0.95,3,20
CSc1nnc(-c2cc3c(-c4ccccc4)nn(C)c3s2)n1C,-0.041,1.4,1.1,2,-1
Clc1cccc(CSC2=NCCCN2)c1,0.14,/,0.11,/,/
O=C(Nc1ccc(Cl)cc1)[C@@H]1[C@@H]2C(=O)N(c3ccc4ccccc4c3)C(=O)[C@@H]2[C@H]2C=CC=NN21,-0.0021,1.6,-8.6*,2,-5
C=CCn1c(SCC(=O)NCc2ccccc2)nnc1-c1ccccc1O,0.6,1.4,0.3,-1,8
SMILES,DAT uptake mod,PLAP activator,Cav32 inh,PostGolgi yeast,PostGolgi ctrl
CC(=O)N(CC(=O)O)c1ccccc1C(=O)O,-0.12,1,0.7,5,8
Cc1ccc(CN2C(=O)CCSc3ccc(Cl)cc32)cc1,0.13,1.1,-4.9*,4,46*
CSc1ccc(Cc2ccc(Cl)cc2Cl)nn1,-0.74,1,-0.39,-2,11
CN(c1ccc(C(=O)N2CCN(Cc3ccc4c(c3)OCO4)CC2)cc1)S(=O)(=O)c1ccccc1,3.5*,1.9,-2.3,-5,1
CC(C(=O)Nc1nc2ccccc2[nH]1)N1C(=O)C2CC=CCC2C1=O (stereo not given),0.012,2*,0.24,2,25
O=C1NC(=O)C2(COC3(CCCC3)OC2)S1,0.38,0.9,-0.26,4,35*
Cc1ccc(CNC(=O)C2C3C=CC4(CN(Cc5cccnc5)C(=O)C24)O3)cc1 (stereo not given),-0.017,1.1,0.044,-1,-4
Cc1ccc(C(=O)NCCSc2ccc(Cl)cc2)cc1[N+](=O)[O-],0.058,/,-5.8*,11,36*
Cc1nn(C(C)(C)C)c(OC(=O)c2ccc(Br)o2)c1Sc1ccccc1,0.00022,1.4,-1.9,-4,14
COc1ccc(C2(O)CCN(C(=O)NC3CCCCC3)CC2)cc1,0.6,1,-0.015,5,6
N#CN=C1SCCS1,0.015,0.7,-4.5*,9,7
COc1cc(/C=N/NC(=O)CNC(=O)c2ccccc2)ccc1OC(=O)c1cccs1,0.9,1,-0.45,-5,-1
Cc1ccc(CS(=O)(=O)CCC(=O)NCCCN2CCCC2=O)cc1,-0.27,1.1,-0.039,-6,3
O=C(NC1CCN(Cc2ccccc2)CC1)C1COc2ccccc2O1 (stereo not given),-0.013,1.5,0.028,70*,14
O=C(CSc1nc(-c2ccccc2)cc(=O)[nH]1)N1CCOCC1,-0.67,1.1,1.4,2,0
CCN1C(=O)c2cccc3c(NC(=O)c4ccc(OC)c(OC)c4)ccc1c23,-0.13,1.4,-0.58,-4,11
CC(=O)Nc1ccc(NC(=O)c2cccc(C(=O)OC(C)C)n2)cc1,0.0054,1.1,-3.1,-1,21
COc1ccc(CNC(=O)C(c2ccco2)N(Cc2cccs2)C(=O)Cc2cccs2)cc1 (stereo not given),-0.33,1,-0.2,-3,24
Cn1c(=O)[nH]c(=O)c2c1nc(Br)n2CCSc1ncccn1,-0.013,/,/,-6,36*
COc1ccc(C2C(C(=O)Nc3ccccc3)=C(C)N=C3SCC(=O)N32)cc1 (stereo not given),0.57,/,-9.9*,/,/
CCc1sc(N(C(=O)Cc2ccccc2)c2ccc(F)cc2)nc1-c1ccccc1,-0.55,0.8,-5.3*,-7,-2
CC(C)(C)OC(=O)N[C@@H](CCCCNC(=O)OCc1ccccc1)c1nnc([C@H](CCCCNC(=O)OCc2ccccc2)NC(=O)OC(C)(C)C)o1,0.77,/,-2.8*,/,/
CCCCc1c(O)c2ccccc2[nH]c1=O,-0.036,1.2,-0.15,6,43*
O=C(CCC1COc2ccccc2O1)NCC1COc2ccccc2O1 (stereo not given),-0.21,/,-9.6*,1,18
CCOc1cc(C(=O)Nc2cc(C)ccn2)cc(OCC)c1OCC,3*,1.6,-0.95,-2,3
Cc1c(N2C(=O)/C(=C/c3ccccc3)SC2=S)c(=O)n(-c2ccccc2)n1C,2.6*,1.6,1.4,5,9
CN(C)S(=O)(=O)Oc1cccc(C(=O)Nc2ccc(Cl)c(Cl)c2)c1,-0.4,1,0.67,10,36*
Cc1cccc(N(CC(=O)NCCSCc2ccco2)S(=O)(=O)c2ccccc2)c1,-0.39,1.2,-4.1*,-8,4
